Records with an inconclusive call do not appear. A call without a number means that no potency is given here. Active and inactive are the calls of the source. The call rests on the fitted dose curve; in most records, active means well fitted curve in the direction sought with a large enough effect; inconclusive means small, poorly fitted or top-dose-only effect, or another doubt; inactive means no such curve, though single readings can be large; an effect the other way counts as inactive or inconclusive. Residues, ends and D or L forms follow the SMILES beside them. *: point of attachment. Cbz = O=C(OCc1ccccc1)*
assay: qHTS for Activators of Parkin Expression: LOPAC Validation Assay (NLuc Reporter) (AID 720572); conditions: Parkin promoter NanoLuc reporter cells, luminescence; series mostly up to 46.1 µM
Procedure, shortened: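 Neuronal cells with a Parkin promoter-driven FLuc/NLuc coincidence reporter were treated 24 h at 37 C in 7-point dose response (LOPAC). NLuc luminescence read after FLuc; signals normalized to DMSO and positive control (100%).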

Row | Compound | Potency
1 | CCc1ccc2c(-c3cccc(Cl)c3)nc(=O)n(CC)c2n1 | inactive
2 | CNc1cc(NS(=O)(=O)c2ccc(N)cc2)nc(NC)n1 | inactive
3 | COCc1nc2c([nH]1)c(=O)n(C)c(=O)n2CC(C)C | inactive
4 | CNc1ncnc2c1ncn2[C@H]1C[C@H](OP(=O)(O)O)[C@@H](COP(=O)(O)O)O1 | inactive
5 | NC(N)=N[C@@H](CCC(=O)O)C(=O)O | inactive
6 | CCSC(=N)N | inactive
7 | CCCCCCCCCC(=O)NC(CN1CCOCC1)[C@H](O)c1ccccc1 (stereo partly specified) | inactive
8 | COc1cc2c(CCNC(C)=O)c[nH]c2cc1O | inactive
9 | CCC(=O)N1CCN(C(=O)c2ccccc2)CC1 | inactive
10 | NC/C=C\C(=O)O | inactive
11 | Nc1ncnc2c1nc(Br)n2C1OC2COP(=O)(O)O[C@@H]2C1O (stereo partly specified) | inactive
12 | CCCn1c(=O)c2c(ncn2C)n(CCC)c1=O | inactive
13 | O=C(O)Cc1ccc(O)c(O)c1 | inactive
14 | CN(C)C(=O)/N=N/C(=O)N(C)C | inactive
15 | Nc1nc2c(nc(Br)n2C2OC3COP(=O)(O)O[C@@H]3C2O)c(=O)[nH]1 (stereo partly specified) | inactive
16 | OC[C@H]1O[C@@H](n2cnc3cncnc32)[C@H](O)[C@@H]1O | inactive
17 | N=C(N)SCCc1cnc[nH]1 | inactive
18 | CC(C)[C@H](NC(=O)OCc1ccccc1)C(=O)N[C@H](C=O)Cc1ccccc1 (Cbz-Val-Phe-aldehyde) | inactive
19 | NCCCCN | inactive

Row | Compound | Potency
20 | CCCCCCN(CCCCCC)C(=O)Cc1c(-c2ccc(F)cc2)[nH]c2ccccc12 | inactive
21 | Cn1c(=O)c2[nH]c(-c3ccc(S(=O)(=O)O)cc3)nc2n(C)c1=O | inactive
22 | CN1Cc2sccc2C(c2ccc(O)c(O)c2)C1 (stereo unspecified) | inactive
23 | NCCC1CCCC(CCN)N1 (stereo unspecified) | inactive
24 | NCCCNCCCCNCCCN | inactive
25 | O=C1C2C=CC=CC2=NC(=S)N1CCN1CCC(=C(c2ccc(F)cc2)c2ccc(F)cc2)CC1 (stereo unspecified) | inactive
26 | CC(C)(C)c1cc(/C=C(\C#N)C(N)=S)cc(C(C)(C)C)c1O | inactive
27 | CCCCCCCCCCC(C)(C)C(=O)Nc1c(OC)cc(OC)cc1OC | inactive
28 | CN[C@H](CC(=O)O)C(=O)O | inactive
29 | COc1cc(CNC(=O)CCCCCCC(C)C)ccc1O | inactive
30 | Cc1ccc([N+](=O)[O-])cc1S(=O)(=O)N(C)C | inactive
31 | COc1ccc(CCn2nnnc2C2(c3ccc(C)cc3)CC2)cc1 | inactive
32 | N=C(N)c1ccc(OCCCCCOc2ccc(C(=N)N)cc2)cc1 (tested in a mixture with another compound) | inactive
33 | N[C@@H](CCC(=O)N[C@H](CSN=O)C(=O)NCC(=O)O)C(=O)O | inactive
34 | c1ccc(C(NCCNC(c2ccccc2)c2ccccc2)c2ccccc2)cc1 | inactive
35 | COC(=O)C(N)Cc1ccc(Cl)cc1 (stereo unspecified) | inactive
36 | NCCNS(=O)(=O)c1cccc2c(Cl)cccc12 | inactive
37 | O=C(O)c1cc2cc(F)ccc2[nH]1 | inactive
38 | Nc1ccc(N2C(=O)c3ccccc3C2=O)c(Cl)c1 | inactive

assay: qHTS for Activators of Parkin Expression: LOPAC Validation Assay (FLuc Reporter) (AID 720573); conditions: Cell line, PRKN promoter firefly luciferase reporter; series mostly up to 46.1 µM
Procedure, shortened: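 FLuc signal from Parkin-promoter coincidence reporter neuronal cells, normalized to DMSO and positive control (100%). Cells (1,500/well) pre-incubated 24 h, then exposed to LOPAC compounds in 7-point dose response for 24 h at 37 C, 5% CO2.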

Row | Compound | Potency
39 | CCc1ccc2c(-c3cccc(Cl)c3)nc(=O)n(CC)c2n1 | inactive
40 | CNc1cc(NS(=O)(=O)c2ccc(N)cc2)nc(NC)n1 | inactive
41 | COCc1nc2c([nH]1)c(=O)n(C)c(=O)n2CC(C)C | inactive
42 | CNc1ncnc2c1ncn2[C@H]1C[C@H](OP(=O)(O)O)[C@@H](COP(=O)(O)O)O1 | inactive
43 | NC(N)=N[C@@H](CCC(=O)O)C(=O)O | inactive
44 | CCSC(=N)N | inactive
45 | CCCCCCCCCC(=O)NC(CN1CCOCC1)[C@H](O)c1ccccc1 (stereo partly specified) | inactive
46 | COc1cc2c(CCNC(C)=O)c[nH]c2cc1O | inactive
47 | CCC(=O)N1CCN(C(=O)c2ccccc2)CC1 | inactive
48 | NC/C=C\C(=O)O | inactive
49 | Nc1ncnc2c1nc(Br)n2C1OC2COP(=O)(O)O[C@@H]2C1O (stereo partly specified) | inactive
50 | CCCn1c(=O)c2c(ncn2C)n(CCC)c1=O | inactive
51 | O=C(O)Cc1ccc(O)c(O)c1 | inactive
52 | CN(C)C(=O)/N=N/C(=O)N(C)C | inactive
53 | Nc1nc2c(nc(Br)n2C2OC3COP(=O)(O)O[C@@H]3C2O)c(=O)[nH]1 (stereo partly specified) | inactive
54 | OC[C@H]1O[C@@H](n2cnc3cncnc32)[C@H](O)[C@@H]1O | inactive
55 | N=C(N)SCCc1cnc[nH]1 | inactive
56 | CC(C)[C@H](NC(=O)OCc1ccccc1)C(=O)N[C@H](C=O)Cc1ccccc1 (Cbz-Val-Phe-aldehyde) | inactive
57 | NCCCCN | inactive

Row | Compound | Potency
58 | CCCCCCN(CCCCCC)C(=O)Cc1c(-c2ccc(F)cc2)[nH]c2ccccc12 | inactive
59 | Cn1c(=O)c2[nH]c(-c3ccc(S(=O)(=O)O)cc3)nc2n(C)c1=O | inactive
60 | CN1Cc2sccc2C(c2ccc(O)c(O)c2)C1 (stereo unspecified) | inactive
61 | NCCC1CCCC(CCN)N1 (stereo unspecified) | inactive
62 | NCCCNCCCCNCCCN | inactive
63 | O=C1C2C=CC=CC2=NC(=S)N1CCN1CCC(=C(c2ccc(F)cc2)c2ccc(F)cc2)CC1 (stereo unspecified) | inactive
64 | CC(C)(C)c1cc(/C=C(\C#N)C(N)=S)cc(C(C)(C)C)c1O | inactive
65 | CCCCCCCCCCC(C)(C)C(=O)Nc1c(OC)cc(OC)cc1OC | inactive
66 | CN[C@H](CC(=O)O)C(=O)O | inactive
67 | COc1cc(CNC(=O)CCCCCCC(C)C)ccc1O | inactive
68 | Cc1ccc([N+](=O)[O-])cc1S(=O)(=O)N(C)C | inactive
69 | COc1ccc(CCn2nnnc2C2(c3ccc(C)cc3)CC2)cc1 | inactive
70 | N=C(N)c1ccc(OCCCCCOc2ccc(C(=N)N)cc2)cc1 (tested in a mixture with another compound) | inactive
71 | N[C@@H](CCC(=O)N[C@H](CSN=O)C(=O)NCC(=O)O)C(=O)O | inactive
72 | c1ccc(C(NCCNC(c2ccccc2)c2ccccc2)c2ccccc2)cc1 | inactive
73 | COC(=O)C(N)Cc1ccc(Cl)cc1 (stereo unspecified) | inactive
74 | NCCNS(=O)(=O)c1cccc2c(Cl)cccc12 | inactive
75 | O=C(O)c1cc2cc(F)ccc2[nH]1 | inactive
76 | Nc1ccc(N2C(=O)c3ccccc3C2=O)c(Cl)c1 | inactive
